A selection: hits, their analogues and other compounds. The true share with any hit is near 6.7%.
MCF10A rerep: inducers of DNA re-replication in MCF 10A breast cells | MCF 10A DNA re-replication, Hoechst nuclear intensity, 48 h | Potency, µM (series often up to 46.1 µM), without a hit: at the top dose activity, positive = re-replication, hits mostly activators | 350,000 tested, 2.9% active | AID 624296; note: % of control where 0% means no effect; nearly all actives have a fitted effect of over 50% in size
PINK1 expr mod: modulators of PINK1 expression | PINK1 immunofluorescence, high-content cytometry, 24 h | 410,000 tested, 0.2% active | Potency, µM (top dose mostly 76.6 µM), for inactives: at the top dose activation (PINK1 increase), hits mostly activators | AID 624263; active = well fitted activation curve with a large enough effect; inconclusive = small, poorly fitted or top-dose-only effect; cell line not stated here; note: % of control where 0% means no effect; nearly all actives have a fitted effect of over 65% in size
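PINK1 protein level read as immunofluorescence by microplate cytometer in a fixed, stained stable cell line after 24 h exposure to five compound concentrations, with CCCP as control.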
KB-V1 cytotox: kills drug-selected multidrug resistant KB-V1 cells | KB-V1 MDR cells viability, CellTiter-Glo, 72 h | Potency, µM (series often up to 46.1 µM), actives largely listed as cytotoxic | AID 1347076 | 400,000 tested, 3.4% active; note: % is set by controls: 0 for no effect and ±100 for the full control effect; nearly all actives have a fitted effect of over 60% in size
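Cytotoxicity via CellTiter-Glo luminescence after 72 h compound exposure at 37 degrees C. Cells: drug-selected KB-V1 line, DMEM phenol-red free plus 10% FBS. Compounds tested at multiple concentrations; normalized data fitted to concentration-effect curves.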
SW480 rereplic: inducers of DNA re-replication in SW480 colon cancer cells; Potency, µM (doses to about 46.1 µM), for inactives: top-dose re-replication activation, usual class: activators; 340,000 tested, 1.8% active; AID 624297; SW480 DNA re-replication, Hoechst DNA content imaging, 48 h; note: % of control where 0% means no effect; nearly all actives have a fitted effect of over 55% in size
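Cells (250 per well) received 23 nL compound or DMSO by pin tool and were kept 48 hr at 37 C, 5% CO2. Nuclei were then stained with Hoechst for 40 min and scanned for DNA content.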
KB-3-1 tox: kills parental KB-3-1 adenocarcinoma cells; KB-3-1 viability, CellTiter-Glo ATP luminescence, 72 h; AID 1347075; 400,000 tested, 1.4% active; Potency, µM (highest dose often 46.1 µM), usual class: cytotoxic; note: % is set by controls: 0 for no effect and ±100 for the full control effect; nearly all actives have a fitted effect of over 60% in size
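Using CellTiter-Glo luminescence, growth of non-resistant KB-3-1 adenocarcinoma cells is assessed 72 h after pin-tool compound addition at 37 °C. Normalized responses across the concentration series yield fitted curves.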
* marks the source's active call; other numbers are inactive results; i = inactive; u = inconclusive; x = no result shown; [ ] = dose if it differs, or a comment. Unless noted, calls come from the whole dose curve; as a rule, active = well fitted curve in the direction sought with a large enough effect; inconclusive = small, poorly fitted or top-dose-only effect, or another doubt; inactive = no such curve, though single readings can be large; an effect the other way counts as inactive or inconclusive. Potency is the fitted concentration of half-maximal effect.

SMILES | MCF10A rerep | PINK1 expr mod | KB-V1 cytotox | SW480 rereplic | KB-3-1 tox
Cc1cc2c(cc1C)-n1nnnc1C(N1CCCNCC1)C(=O)N2 (stereo not drawn) | x | x | i | x | i
CCc1nc(NCCC(C)C)c(C#N)c2c1CCCC2 | 7% | 4% | i | -2% | i
Cc1c2n(c3ccccc13)CC/C2=N\O | 1% | -1% | 5.2µM* | 1% | u
FC(F)(F)c1cccc(N2CCN(c3nnnn3-c3ccccc3)CC2)c1 | 13% | 0% | u | 11% | i
O=C(c1ccc(Oc2ccc([N+](=O)[O-])cc2)cc1)N1CCCCCC1 | -2% | -1% | i | 5% | u
COCCn1c(=O)c(-c2ccc(F)cc2)nc2cnc(N(C)C)nc21 | x | 2% | x | x | x
O=S(=O)(c1ccc(Br)cc1)c1cnc2ccccc2n1 | u | 2% | i | 18µM* | i
Cc1ccc(Oc2nc(CN3CCOCC3)nc3sc4c(c23)CCC(C)C4)cc1C (stereo not drawn) | u | 5% | 15µM* | 5% | u
CC(C)CC(=O)/C=C/n1c(=S)oc2ccccc21 | 3.7µM* | u | u | 8.2µM* | u
Cc1ccc(S(=O)(=O)N2C[C@H]3C(=O)C[C@@H]4C(=O)N(c5ccccc5)C(=O)[C@@H]4[C@@H]3C[C@H]2c2cccc(Cl)c2)cc1 | x | 12% | i | x | i
COc1ccccc1-c1cnc(C(O)c2c(C)cc(C)cc2C)[nH]1 (stereo not drawn) | x | 2% | i | x | i
CCCCc1nn2c(=O)cc(COC(=O)c3ccc(NC(=O)c4cccc(OC)c4)cc3)nc2s1 | x | 0% | u | x | i
CCn1cc(C(=O)OCC(=O)c2cc(C)n(-c3ccc(OC(F)F)cc3)c2C)c(=O)c2ccc(C)nc21 | 13µM* | 25% | 23µM* | u | i
COc1ccc(OC)c(NS(=O)(=O)c2ccc(NC(C)=O)cc2)c1 | u | 12% | 21µM* | 23% | u
CCCCn1c(CNC(=O)C23CC4CC(CC(C4)C2)C3)nnc1SC(C)CC (stereo not drawn) | u | 18% | 21µM* | 7% | u
CCc1nnc(NC(=O)CSc2nccn2Cc2ccccc2)s1 | x | -5% | u | x | i
CCOC(=O)C1CCN(S(=O)(=O)c2ccc(-n3cnnn3)c(C)c2)CC1 | 12µM* | 2%[38.3 µM] | i | u | i
CCOc1cc(C(=S)N2CCCCC2)ccc1OS(=O)(=O)c1ccc(Br)cc1 | u | 1%[38.3 µM] | 4.1µM* | 8% | u
COc1ccc(/C=N/Nc2cc(C)nc3c(C)cccc23)cc1 | 18µM* | -2% | i | 26µM* | u
Oc1ccccc1-c1nc2c3ccccc3c3ccccc3c2[nH]1 | 18µM* | u | i | u | i
CC(C)(C)c1csc(NC(=O)c2ccccc2O)n1 | u | 28µM* | u | -10%[9.22 µM] | u
O=C(CCNC(=O)N1CC(=O)Nc2ccccc21)Nc1cccc(Cl)c1 | 13% | 1% | i | -7% | i
Cc1cc(NCCCCCCCNc2cc(C)nc3cc([N+](=O)[O-])ccc23)c2ccc([N+](=O)[O-])cc2n1 | 3.7µM* | -5% | 21µM* | u | u
COc1ccc(C(=O)N/N=C/c2ccc(OC)c(OS(=O)(=O)c3ccccc3)c2)cc1 | 28% | 1% | u | 9% | i
CCc1ccc(CN(Cc2ccco2)C(=O)c2ccc(OC)cc2)cc1 | x | 1% | x | x | x
SMILES | MCF10A rerep | PINK1 expr mod | KB-V1 cytotox | SW480 rereplic | KB-3-1 tox
O=c1[nH]c(=S)c2[nH]c(=S)n(-c3ccccc3)c2[nH]1 | 5% | 1% | i | -8% | i
CCOc1ccccc1C(=O)NC1CCN(Cc2nnnn2C2CCCC2)CC1 | 21% | 5%[38.3 µM] | 9.2µM* | -1% | i
COc1ccc(/C=N/Nc2cc(C)nc3ccccc23)cc1 | 1.6µM* | -1% | u | 4.1µM* | 15µM*
COc1cccc(S(=O)(=O)N(C)C[C@@H]2OCc3cnnn3CCCC(=O)N([C@@H](C)CO)C[C@H]2C)c1 | x | -2% | i | x | i
Cc1cc(Br)ccc1OCCn1ccnc1 | 9% | -1% | 16µM* | 2% | i
CCOC(=O)C1CCCN(C(=O)c2cc3c(C)nc4ccccc4c3o2)C1 (stereo not drawn) | 20% | 3%[38.3 µM] | 13µM* | -1% | i
Cc1[nH]n(-c2ccccc2)c(=O)c1N=Nc1ccc2c(c1)OCCO2 | -13% | 2% | i | -2% | i
C=C(C)Cc1c(C)c(C#N)c2nc3ccccc3n2c1N1CCCCC1 | u | 10% | 3.7µM* | -6% | i
CCCn1cc(NC(=O)C2CC(c3cccc(Br)c3)=NO2)cn1 (stereo not drawn) | 23µM* | 5%[38.3 µM] | i | 16µM* | i
C/C(=N\NC(=O)c1cc2ccccc2cc1O)c1ccccn1 | 16% | 6% | i | u | u
Nc1nccc(-c2nn(-c3ccc(Cl)cc3)ccc2=O)n1 | 1% | 0% | i | -3% | i
Cc1cccc(C)c1N(CC(=O)N1CCN(c2ccccc2F)CC1)S(C)(=O)=O | 0.65µM* | 1% | i | -7% | i
Cc1c(C(=O)N2CCc3ccccc3C2)oc2ccc(Br)cc12 | u | 24% | i | -41% | i
COc1ccc(NC(=O)c2sc3nc(N4CCCC4)c4c(c3c2N)CC(C)(C)OC4)c(OC)c1 | u | 5% | i | 2.9µM* | i
COc1cc(NC(C(=O)Nc2cccc(C(C)=O)c2)c2ccccc2)cc(OC)c1OC (stereo not drawn) | -21% | 7% | 4.6µM* | -32% | u
Cc1cccc(C)c1NC(=O)CN1C(=O)c2cccc3cccc1c23 | x | 3% | i | x | i
Cc1ccccc1NC(=O)c1cccc(Cn2cc(Br)c([N+](=O)[O-])n2)c1 | 3% | -1% | i | 1% | i
COc1ccc(C2CC(c3ccccc3)=NN2C(=O)COC(=O)c2cccc(S(=O)(=O)N3CCOCC3)c2)cc1 (stereo not drawn) | -1% | 0% | i | 5% | i
CSc1ccccc1NC(=O)CN(C)CC(=O)c1c(C)[nH]c2ccccc12 | 3% | 4% | 21µM* | -7% | i
Cn1c(=O)c2c(ncn2Cc2cccc(Cl)c2)n(C)c1=O | -5% | x | u | 5% | u
CCOC(=O)c1ccc(NC(=O)c2oc(=O)c3ccccc3c2-c2ccccc2)cc1 | x | -2% | u | x | i
Cc1cc(NCc2ccccc2)n2ncc(-c3ccccc3)c2n1 | 18µM* | 5% | i | u | u
CCN(C(=O)C(C)N1C(=O)/C(=C/c2ccco2)SC1=S)C1CCS(=O)(=O)C1 (stereo not drawn) | 24% | 0% | i | 4.1µM* | u
O=C(CC(C(=O)O)c1ccc(Cl)cc1)c1ccccc1 (stereo not drawn) | 0% | -2% | i | -6% | i
COCn1c(-c2cccc(Br)c2)nc2ccccc21 | 16% | 3%[38.3 µM] | 18µM* | 27% | i
O=C(Nc1cccc(-c2csc(Nc3cccc(C(F)(F)F)c3)n2)c1)c1ccccc1 | u | u | i | 17% | i

High-throughput results (PubChem)
